Our source for the Potency values is PubChem BioAssay (Tox21).

Records with an inconclusive call do not appear. Where a call stands in place of a potency, no number is given. Active and inactive are the calls of the source. Calls follow the shape of the dose curve; as a rule, active = well fitted cell-killing curve with a large enough effect in the repeat runs; inconclusive = weak or mixed curves, or effect the other way; inactive = flat fitted curve, though single readings scatter.

The assay can be described thus: qHTS assay to identify small molecule antagonists of the androgen receptor (AR) signaling pathway using the MDA cell line - cell viability counter screen (AID 743041; also: nearly all actives have a fitted effect of over 45% in size). The following applies: MDA-kb2 viability, CellTiter-Fluor, 16 h, cells co-treated with R1881 androgen agonist; series mostly up to 70.3 µM. The text has this: National Center for Advancing Translational Sciences [NCATS]
NIH Chemical Genomics Center [NCGC]
U.S. Environmental Protection Agency [EPA]
National Institutes of Environmental Health Sciences [NIEHS]
National Toxicology Program [NTP]
U.S. Food and Drug Administration [FDA]
Androgen receptor (AR), a nuclear hormone receptor, plays a critical role in AR-dependent prostate cancer and other androgen related diseases. Endocrine disrupting chemicals (EDCs) and their interactions with steroid hormone receptors like AR may cause disruption of normal endocrine function as well as interfere with metabolic homeostasis, reproduction, developmental and behavioral functions. To identify the compounds that inhibit AR signaling, MDA-kb2 AR-luc cell line (from ATCC, deposited by Wilson et al.) was used to screen the Tox21 10K compound library. MDA-kb2 AR-luc cell line is human breast carcinoma cell line that was stably transfected with a luciferase reporter gene under control of the MMTV promoter containing response elements for both androgen receptor (AR) and glucocorticoid receptor (GR). The cytotoxicity of the Tox21 compound library against the MDA-kb2 AR-luc cell line was tested in parallel by measuring the cell viability using CellTiter-Fluor assay (Promega, Madison, WI) in the same wells.
Tox21 Assay Protocol Summary:
MDA-kb2 AR-luc cells were dispensed at 3,000 cells/4 uL/well of culture medium into white wall/solid-bottom 1536-well plates using a Multidrop Combi (ThermoFisher Scientific, Waltham, MA) dispenser. After the assay plates were incubated at a 37C and 0% CO2 for 5 hr, 23 nL of compounds dissolved in DMSO, positive controls or DMSO only was transferred to the assay plate by a Pintool station (Kalypsys, San Diego, CA), followed by addition of 1 uL of agonist (R1881) in culture medium using a Bioraptr Flying Reagent Dispenser (FRD) workstation (Beckman Coulter, Indianapolis, IN, USA). The plates were incubated at a 37C and 0% CO2 for 16 h. After 15.5 h incubation, 1uL of CellTiter-Fluor reagent (Promega) was added using a Bioraptr FRD to each plate for measuring cytotoxicity. The fluorescence intensity was quantified on a ViewLux plate reader (PerkinElmer, Shelton, CT) following 30 min incubation at 37C and 0% CO2.
For the compound `CC(C(=O)O)c1ccc2c(c1)[nH]c1ccc(Cl)cc12` (stereo not given), the Potency entry was “inactive”.

On to `CCc1cccc(CC)c1NC(=O)CN(CC(=O)O)CC(=O)O`, for which the Potency result is “inactive”.

For the compound `CC1(C)CCC[C@]2(C)[C@H]3CCO[C@]3(C)CC[C@@H]12`, the Potency result is “inactive”.

Regarding `CCCCCCCC`, the Potency result was “inactive”.

As to `[Cu+]`, the Potency result is “inactive”.

With `NC[C@H]1O[C@H](O[C@H]2[C@H](O[C@@H]3O[C@H](CO)[C@@H](O)[C@H]3O)C(O)[C@H](N)C[C@@H]2N)[C@H](N)[C@@H](O)[C@@H]1O` (stereo not given in full), the Potency entry is “inactive”.

As to `C#C[C@]1(OC(C)=O)CC[C@H]2[C@@H]3CCC4=C/C(=N/O)CC[C@@H]4[C@H]3CC[C@@]21CC`, the Potency entry is “inactive”.

Take `CCCC(=O)OC(C)(C)Cc1ccccc1`: the Potency entry was “inactive”.

With `C/C=C/C=C/COC(=O)C(C)C`, the Potency entry was “inactive”.

Regarding `CCC(CC)(CC(=O)Nc1cccc(/C=C/c2nc(C3CCC3)cs2)c1)C(=O)O`, the Potency result is “inactive”.

For the compound `C=C(C)c1cccc(C(=C)C)c1`, the Potency result was “inactive”.

Take `CCc1ccc(Br)cc1`: the Potency result is “inactive”.

In the case of `NC(=O)c1cccc([N+](=O)[O-])c1`, the Potency result is “inactive”.

As to `CCC(CC)C(C)CCOC(C)=O` (stereo not given), the Potency entry was “inactive”.

For `CCCC[P+](C)(CCCC)CCCC`, the Potency result was “inactive”.

With `CC(C)(C)C1CCC(=O)CC1`, the Potency result was “inactive”.

Regarding `OC/C=C/CO`, the Potency entry is “inactive”.

On to `COC(C)=O`, for which the Potency entry is “inactive”.

In the case of `CCC(C)(CCC(C)C)C(=O)[O][Sn]([CH3])([CH3])[O]C(=O)C(C)(CC)CCC(C)C` (stereo not given), the Potency entry is “inactive”.

Take `Cc1nc(-c2ccc(Cl)cc2)oc1COC(C)(C)C(=O)O`: the Potency result was “inactive”.

`C[C@@H](O)[C@H](N)C(=O)O`: the Potency result was “inactive”.

Consider `O=C(O)c1cccc(C(F)(F)F)c1`, for which the Potency result was “inactive”.

Turning to `Nc1ccc(Oc2ccc(Cl)cc2)cc1`, the Potency result is “inactive”.

For `CC(C)CCCCCOC(=O)CCS`, the Potency result was “inactive”.

In the case of `S=c1nccc[nH]1`, the Potency result was “inactive”.

On to `Cc1cccc(C(=O)O)c1O`, for which the Potency entry was “inactive”.

On to `Nc1nc(N)nc(-c2cc(Cl)ccc2Cl)n1`, for which the Potency result was “inactive”.

Take `C=Cc1cccc(C)c1`: the Potency entry was “inactive”.

In the case of `Cc1c(C)c2c(c(C)c1OC(=O)c1cccnc1)CC[C@@](C)(CCC[C@H](C)CCC[C@H](C)CCCC(C)C)O2`, the Potency entry was “inactive”.

With `CC(CCc1ccccc1)NCC(O)c1ccc(O)c(C(N)=O)c1` (stereo not given), the Potency entry is “inactive”.

Turning to `C[Si](Cl)(c1ccccc1)c1ccccc1`, the Potency result was “inactive”.

With `CCCCOC(=O)CC`, the Potency result was “inactive”.

Regarding `C#C[C@]1(O)CC[C@H]2[C@@H]3[C@H](C)CC4=C(CCC(=O)C4)[C@H]3CC[C@@]21C`, the Potency result was “inactive”.

Take `CC(C)Cn1cnc2c(N)nc3ccccc3c21`: the Potency result is “inactive”.

Consider `CCCCCCCCCCC[C@@H](C[C@@H]1OC(=O)[C@H]1CCCCCC)OC(=O)[C@H](CC(C)C)NC=O`, for which the Potency result was “inactive”.

In the case of `CCCCCCCC/C=C\CCCCCCCCN`, the Potency entry is “inactive”.

With `C=C(C)C(=O)OCCCCCCCCCC`, the Potency result is “inactive”.

For `CCCCCc1ccc(Cl)cc1`, the Potency entry is “inactive”.

`C#C[C@]1(OC(C)=O)CC[C@H]2[C@@H]3CCC4=C[C@@H](OC(C)=O)CC[C@@H]4[C@H]3CC[C@@]21C`: the Potency result is “inactive”.

For the compound `Clc1sc(Cl)c(Cl)c1Cl`, the Potency result was “inactive”.
